Reference: publication PMC5540273 (PLoS ONE, 2017)

tested on: ROS1; conditions: concentration: 1 μM, replicates: in singlicate; n = 1
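Note: KINOMEscan kinase panel screen.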

Row | Structure (SMILES) | %Inh [%]
1 | Cc1occc1-c1ncc(OC[C@@H](N)Cc2c[nH]c3ccccc23)cc1-c1ccc2[nH]nc(C)c2c1.O=C(O)C(F)(F)F [GSK682037] | 26
2 | C[C@@H]1CC[C@@H](C(=O)Nc2ccccc2)CN1c1cc(-c2ccc3c(N)n[nH]c3c2)nc(N)n1 [GSK2286062] | 14
3 | CCn1c(-c2nonc2N)nc2c(C#CC(C)(C)O)ncc(OCCCCN)c21.O=C(O)C(F)(F)F.O=C(O)C(F)(F)F [GSK507274] | 0
4 | O=c1[nH]cc(-c2ccc(N3CCOCC3)cc2)c2sc(-c3cn[nH]c3)cc12 [GSK2276055] | 0
5 | COc1cccc(C2=C(Nc3ccc(Cl)c(C(=O)O)c3)C(=O)NC2=O)c1 [SB-390769] | 0
